Records with an inconclusive call do not appear. Entries that show only a call come without a potency. Calls of active or inactive are those of the source. Unless noted, calls follow the shape of the dose curve; as a rule, active = well fitted curve in the direction sought with a large enough effect; inconclusive = small, poorly fitted or top-dose-only effect, or another doubt; inactive = no such curve, though single readings can be large; an effect the other way counts as inactive or inconclusive.
Columns and labels:
[1] = Validation screen for small molecules that induce DNA re-replication in MCF 10A normal breast cells (AID 463097); details: MCF 10A cells, DNA re-replication phenotype imaging; series mostly up to 46.1 µM; also: nearly all actives have a fitted effect of over 60% in size; also: potency is read from the fitted curve at half-maximal effect
How it was run: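 Read-out is Hoechst total nuclear intensity by fluorescence scanning imager, flagging increased high-DNA-content nuclei. Compounds were incubated with MCF 10A cells for 48 hr (37 C, 5% CO2) before 40 min staining.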

[2] = target: Ubiquitin carboxyl-terminal hydrolase 2 (Homo sapiens) (UniProt O75604); experiment: qHTS Validation Assay for Inhibitors of Ubiquitin-specific Protease USP2a Using CHOP2 as the Reporter (AID 463106); details: USP2a cleavage of CHOP2 reporter, enzymatic; series mostly up to 38.3 µM
How it was run: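 Inhibition is expressed relative to NEM as the full-inhibition control, with concentration-response curves classed by fit quality, magnitude and activity. Enzyme (USP2 core, 10nM) meets 25nM Ub-CHOP2 after compound preincubation; readings are taken at 60min.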

[3] = target: DNA polymerase III PolC-type (Bacillus subtilis (strain 168)) (UniProt P13267); experiment: qHTS Validation Assay for the Inhibitors of DNA Replication in Gram-Positive Bacteria (AID 485295); details: Gram-positive bacterial DNA replication assay; series mostly up to 57.1 µM; also: potency is read from the fitted curve at half-maximal effect
How it was run: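 Double-stranded DNA product detected by PicoGreen fluorescence after EDTA quench. Compound incubated with B. subtilis holoenzyme (PolC, beta subunit, SSB, primase) before substrate addition; primed replication of M13Gori with dNTPs and NTPs at room temperature; DMSO defines 0% inhibition.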

[4] = target: Tumor susceptibility gene 101 protein (Homo sapiens) (UniProt Q99816); experiment: qHTS Validation Assay for Iinhibitors of HIV-1 Budding by Blocking the Interaction of PTAP/TSG101 (AID 485342; calls by dose curve); details: TSG101-PTAP binding, fluorescence polarization, 4-point titration; series mostly up to 115 µM
How it was run: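 Fluorescence polarization of 50 nM FITC-PTAP peptide bound to 10 uM Tsg101 binding domain was read after 20 min room-temperature incubation with compounds, in 10 mM HEPES pH 7.5, 0.15 M NaCl, 0.01% Tween 20.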

[5] = target: Beta-2 adrenergic receptor (Homo sapiens) (UniProt P07550); experiment: qHTS validation assay of beta-arrestin-biased ligands of beta2-adrenergic receptor (AID 485366); details: cell-based beta-arrestin recruitment to ADRB2, qHTS; series mostly up to 46.1 µM
How it was run: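 Agonism was measured as beta-arrestin recruitment to recombinant beta2-AR, releasing tTA to drive luciferase. Cells were exposed for 18 hr at 37 degrees C to a series up to 46 microM. %Activity from corrected luminescence gave concentration-response curves.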

[6] = target: Thioredoxin reductase 1, cytoplasmic (Rattus norvegicus) (UniProt O89049); experiment: qHTS Assay for Substrates of Mammalian Selenoprotein Thioredoxin Reductase 1 (TrxR1) (AID 488772); details: purified TrxR1, NADPH consumption substrate assay; series mostly up to 57.1 µM;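 also: a drop in NADPH fluorescence below the no-compound background marks a TrxR1 substrate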
How it was run: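 In this dual-purpose format, potential substrates are identified from the first fluorescence read after selenite addition, not from the 8-minute delta. Rat enzyme is preincubated with NADPH and then with compound at ~22 deg C.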

[7] = Quantitative high throughput screen for delayed death inhibitors of the malarial parasite plastid, 48 hour incubation (AID 488752); details: Plasmodium falciparum growth; series mostly up to 28.7 µM; also: nearly all actives have a fitted effect of over 65% in size; also: potency is read from the fitted curve at half-maximal effect
How it was run: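 First, compound was pinned into RPMI 1640 medium containing 0.5% Albumax. Next, reporter-parasite-infected erythrocytes were added to 2% hematocrit and 0.1% parasitemia. After 48 h at 37 C under 5% CO2, luciferase detection reagent was added and luminescence read.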

[8] = Quantitative high throughput screen for delayed death inhibitors of the malarial parasite plastid, 96 hour incubation (AID 488745); details: Plasmodium falciparum growth; series mostly up to 28.7 µM; also: nearly all actives have a fitted effect of over 70% in size; also: potency is read from the fitted curve at half-maximal effect
How it was run: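 Readout is firefly luciferase luminescence from an integrated reporter in P. falciparum; lower signal marks inhibited growth. Cultures at 2% hematocrit and 0.1% parasitemia were treated with compound across two generations (96 h, 37 C, 5% CO2).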

[9] = qHTS Validation Assay to Find Inhibitors of Chronic Active B-Cell Receptor Signaling (AID 485345; active = well fitted curve in the direction sought with a large enough effect in the main read-out, with a control signal flat, not every such curve was filed as active); details: ABC-DLBCL cells, chronic BCR signaling reporter, CBG luciferase; series mostly up to 46.1 µM
How it was run: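 TMD8 ABC-DLBCL cells with dox-inducible green luciferase–IκBα fusion and red native luciferase; compounds 46 uM–3 nM, 4 h at 37C with doxycycline in 0.5% FBS IMDM. Green/red ratio normalized to basal and 10 uM MG-132.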

[10] = target: ATP-dependent 6-phosphofructokinase (Trypanosoma brucei brucei) (UniProt O15648); experiment: qHTS Validation Assay to Find Inhibitors of T. brucei phosphofructokinase (AID 485368); details: T. brucei PFK enzyme assay, qHTS 7-point titration; series mostly up to 57.5 µM
How it was run: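 ADP-Glo luminescence, two-step: residual ATP depleted, then ADP converted to ATP for luciferase. Enzyme 1.25 nM, F6P 0.5 mM, ATP 0.1 mM, pH 8.0 TEA buffer, 45 min RT. Curves fitted and classed by quality and efficacy.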

Chain of Thioredoxin reductase 1, cytoplasmic (Rattus norvegicus) (O89049 whole entry, looked up): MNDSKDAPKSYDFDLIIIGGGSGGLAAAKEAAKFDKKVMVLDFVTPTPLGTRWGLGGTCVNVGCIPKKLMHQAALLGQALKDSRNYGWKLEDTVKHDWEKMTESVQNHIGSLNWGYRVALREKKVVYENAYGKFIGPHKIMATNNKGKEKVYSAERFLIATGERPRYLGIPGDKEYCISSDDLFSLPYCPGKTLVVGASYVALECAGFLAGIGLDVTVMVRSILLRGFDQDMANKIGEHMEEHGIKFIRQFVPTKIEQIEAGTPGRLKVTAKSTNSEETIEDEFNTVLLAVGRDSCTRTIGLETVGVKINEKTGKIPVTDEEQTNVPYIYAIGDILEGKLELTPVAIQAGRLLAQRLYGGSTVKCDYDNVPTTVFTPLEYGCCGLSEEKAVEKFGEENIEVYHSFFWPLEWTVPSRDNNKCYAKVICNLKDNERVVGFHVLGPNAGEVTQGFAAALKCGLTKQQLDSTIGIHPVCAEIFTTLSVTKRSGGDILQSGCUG
Chain of Beta-2 adrenergic receptor (Homo sapiens) (P07550 whole entry, looked up): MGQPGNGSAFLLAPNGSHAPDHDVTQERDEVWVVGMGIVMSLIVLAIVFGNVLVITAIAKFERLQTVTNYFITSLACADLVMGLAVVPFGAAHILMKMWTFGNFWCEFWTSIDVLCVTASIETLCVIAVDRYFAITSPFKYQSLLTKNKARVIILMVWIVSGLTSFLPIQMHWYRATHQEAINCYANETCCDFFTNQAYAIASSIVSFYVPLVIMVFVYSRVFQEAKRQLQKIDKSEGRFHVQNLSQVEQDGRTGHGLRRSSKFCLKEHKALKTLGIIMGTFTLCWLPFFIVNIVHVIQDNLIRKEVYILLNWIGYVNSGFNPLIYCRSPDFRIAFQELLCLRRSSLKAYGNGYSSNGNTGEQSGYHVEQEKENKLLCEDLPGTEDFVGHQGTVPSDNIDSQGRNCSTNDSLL
Chain of Tumor susceptibility gene 101 protein (Homo sapiens) (Q99816 whole entry, looked up, the tested form may be a part): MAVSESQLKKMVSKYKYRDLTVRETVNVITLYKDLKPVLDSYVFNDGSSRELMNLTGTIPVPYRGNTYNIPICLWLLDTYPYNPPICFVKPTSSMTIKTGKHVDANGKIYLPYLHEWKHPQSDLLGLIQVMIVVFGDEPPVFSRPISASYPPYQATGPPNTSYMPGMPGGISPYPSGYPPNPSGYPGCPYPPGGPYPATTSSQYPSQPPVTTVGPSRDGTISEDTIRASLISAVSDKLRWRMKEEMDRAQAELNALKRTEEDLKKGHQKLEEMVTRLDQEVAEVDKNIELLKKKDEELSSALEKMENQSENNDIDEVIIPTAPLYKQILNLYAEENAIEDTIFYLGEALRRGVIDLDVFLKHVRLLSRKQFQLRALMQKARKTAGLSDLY
Chain of ATP-dependent 6-phosphofructokinase (Trypanosoma brucei brucei) (O15648 whole entry, looked up): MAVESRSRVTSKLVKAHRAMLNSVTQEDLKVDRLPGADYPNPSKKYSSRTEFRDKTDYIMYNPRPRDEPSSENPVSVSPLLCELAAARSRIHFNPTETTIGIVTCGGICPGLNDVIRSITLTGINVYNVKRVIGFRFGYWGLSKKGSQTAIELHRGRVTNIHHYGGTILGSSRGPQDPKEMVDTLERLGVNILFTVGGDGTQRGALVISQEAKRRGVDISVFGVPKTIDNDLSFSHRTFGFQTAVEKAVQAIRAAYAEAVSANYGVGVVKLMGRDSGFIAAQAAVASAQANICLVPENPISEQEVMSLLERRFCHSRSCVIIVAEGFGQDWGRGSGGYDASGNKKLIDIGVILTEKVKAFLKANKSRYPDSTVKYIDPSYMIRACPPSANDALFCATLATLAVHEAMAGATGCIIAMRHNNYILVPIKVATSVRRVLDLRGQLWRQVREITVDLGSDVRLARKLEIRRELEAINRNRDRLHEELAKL
Chain of Ubiquitin carboxyl-terminal hydrolase 2 (Homo sapiens) (O75604 whole entry, looked up): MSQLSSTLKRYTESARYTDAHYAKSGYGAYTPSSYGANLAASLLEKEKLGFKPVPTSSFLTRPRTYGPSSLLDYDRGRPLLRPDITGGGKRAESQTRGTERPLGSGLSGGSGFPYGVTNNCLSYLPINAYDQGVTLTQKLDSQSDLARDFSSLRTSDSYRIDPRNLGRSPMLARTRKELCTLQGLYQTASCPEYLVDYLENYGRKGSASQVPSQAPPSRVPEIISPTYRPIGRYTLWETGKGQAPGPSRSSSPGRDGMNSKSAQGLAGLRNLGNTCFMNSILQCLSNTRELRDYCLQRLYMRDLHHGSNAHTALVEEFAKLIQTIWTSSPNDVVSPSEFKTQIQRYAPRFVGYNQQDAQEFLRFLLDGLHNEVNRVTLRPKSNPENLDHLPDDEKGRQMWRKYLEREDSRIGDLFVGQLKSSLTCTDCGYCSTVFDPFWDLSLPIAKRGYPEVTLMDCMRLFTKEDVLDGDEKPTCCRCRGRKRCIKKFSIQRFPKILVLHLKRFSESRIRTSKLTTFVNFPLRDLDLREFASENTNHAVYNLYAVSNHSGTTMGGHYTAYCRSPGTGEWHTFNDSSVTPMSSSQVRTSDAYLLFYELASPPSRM
Chain of DNA polymerase III PolC-type (Bacillus subtilis (strain 168)) (P13267 whole entry, looked up): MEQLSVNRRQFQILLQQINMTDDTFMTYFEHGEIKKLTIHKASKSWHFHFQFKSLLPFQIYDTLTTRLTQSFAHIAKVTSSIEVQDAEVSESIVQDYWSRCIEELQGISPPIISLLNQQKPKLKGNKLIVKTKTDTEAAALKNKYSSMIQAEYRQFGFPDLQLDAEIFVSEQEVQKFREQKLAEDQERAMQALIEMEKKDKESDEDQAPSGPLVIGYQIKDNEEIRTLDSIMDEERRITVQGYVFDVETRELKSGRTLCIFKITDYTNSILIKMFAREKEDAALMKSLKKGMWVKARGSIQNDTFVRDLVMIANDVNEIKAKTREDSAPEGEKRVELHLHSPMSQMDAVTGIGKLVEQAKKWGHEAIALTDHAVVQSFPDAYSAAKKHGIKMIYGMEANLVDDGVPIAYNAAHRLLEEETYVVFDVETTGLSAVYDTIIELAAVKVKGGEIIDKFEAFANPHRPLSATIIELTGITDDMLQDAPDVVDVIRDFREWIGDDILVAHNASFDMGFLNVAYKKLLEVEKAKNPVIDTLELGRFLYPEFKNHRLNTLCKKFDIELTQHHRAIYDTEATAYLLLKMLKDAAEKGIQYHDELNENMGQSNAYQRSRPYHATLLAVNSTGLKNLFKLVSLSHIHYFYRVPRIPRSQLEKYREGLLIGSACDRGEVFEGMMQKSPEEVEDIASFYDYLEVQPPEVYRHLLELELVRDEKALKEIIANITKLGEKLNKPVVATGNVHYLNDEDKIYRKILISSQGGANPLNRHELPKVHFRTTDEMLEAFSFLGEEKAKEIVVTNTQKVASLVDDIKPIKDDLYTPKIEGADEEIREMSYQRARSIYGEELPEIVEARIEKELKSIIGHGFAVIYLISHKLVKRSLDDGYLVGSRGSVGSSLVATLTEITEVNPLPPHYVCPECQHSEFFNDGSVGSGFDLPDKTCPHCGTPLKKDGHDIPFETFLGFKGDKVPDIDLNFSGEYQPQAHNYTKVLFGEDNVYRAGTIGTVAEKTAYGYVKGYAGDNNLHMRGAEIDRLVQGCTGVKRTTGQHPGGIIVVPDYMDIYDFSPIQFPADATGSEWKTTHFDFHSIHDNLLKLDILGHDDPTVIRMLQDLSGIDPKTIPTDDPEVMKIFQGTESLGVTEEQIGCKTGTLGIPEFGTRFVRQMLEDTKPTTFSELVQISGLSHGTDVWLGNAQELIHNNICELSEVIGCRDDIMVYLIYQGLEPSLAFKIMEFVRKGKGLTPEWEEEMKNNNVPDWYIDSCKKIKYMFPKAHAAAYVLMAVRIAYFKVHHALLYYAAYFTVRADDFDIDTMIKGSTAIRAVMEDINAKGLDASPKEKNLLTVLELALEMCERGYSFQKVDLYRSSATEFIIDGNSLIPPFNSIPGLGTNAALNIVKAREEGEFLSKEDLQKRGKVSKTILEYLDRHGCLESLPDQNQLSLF

| Structure (SMILES) | Potency [1] | outcome [2] | Potency [3] | outcome [4] | outcome [5] | outcome [6] | Potency [7] | Potency [8] | Potency [9] | outcome [10] |
| --- | --- | --- | --- | --- | --- | --- | --- | --- | --- | --- |
| CCCC(C(=O)OCCN(CC)CC)(c1ccccc1)c1ccccc1 | inactive | inactive | inactive | inactive | inactive | inactive |  |  |  |  |
| CC(C)(C)NCC(O)c1cc(O)cc(O)c1 (stereo not drawn) | inactive | inactive | inactive | inactive |  | inactive | inactive |  |  |  |
| Nc1ncn([C@@H]2O[C@H](CO)[C@@H](O)[C@H]2O)c(=O)n1 | 3.16 µM (active) | inactive | inactive | inactive | inactive | inactive | inactive | inactive |  |  |
| CC(C)NNC(=O)c1ccncc1 | inactive | inactive | inactive | inactive |  | inactive | inactive |  | inactive |  |
| COc1cc(Cc2cnc(N)nc2N)cc(OC)c1OC | inactive | inactive | inactive | inactive |  | inactive | inactive |  | inactive |  |
| FC(F)(F)c1ccccc1-n1ccnc1 | inactive | inactive | inactive | inactive | inactive | inactive |  |  |  |  |
| c1ccc2c(c1)CCCC2C1=NCCN1 (stereo not drawn) | inactive | inactive | inactive | inactive | inactive | inactive |  | inactive |  | inactive |
| COC(=O)[C@@H](N)Cc1ccc(O)c(O)c1 | inactive | inactive | inactive | inactive | inactive |  |  | inactive |  | inactive |
| CC(C)COCC(CN(Cc1ccccc1)c1ccccc1)N1CCCC1 (stereo not drawn) | inactive | inactive | inactive | inactive |  | inactive | inactive | inactive |  |  |
| CNCCC(Oc1ccccc1OC)c1ccccc1 (stereo not drawn) | inactive | inactive | inactive | inactive | inactive | inactive | inactive |  |  |  |
| COc1ccc(CN(CCN(C)C)c2ccccn2)cc1 | inactive | inactive | inactive | inactive |  | inactive |  | inactive |  |  |
| CC(=O)Nc1nnc(S(N)(=O)=O)s1 | inactive | inactive | inactive | inactive |  | inactive | inactive |  | inactive |  |
| Cc1nc2c([nH]1)c(=O)n(C)c(=O)n2Cc1ccco1 | inactive | inactive | inactive | inactive |  | inactive | inactive |  |  | inactive |
| C#CCN(C)CCCOc1ccc(Cl)cc1Cl | inactive | inactive | inactive | inactive | inactive | inactive | inactive |  |  | inactive |
| O=c1[nH]c(=O)n([C@H]2C[C@H](O)[C@@H](CO)O2)cc1Br | inactive | inactive | inactive | inactive |  | inactive | inactive | inactive |  | inactive |
| CC(=O)OCC1=C(C(=O)O)N2C(=O)[C@@H](NC(=O)Cc3cccs3)[C@H]2SC1 | inactive | inactive | inactive | inactive | inactive | inactive | inactive | inactive |  |  |
| CCCCNC(=O)NS(=O)(=O)c1ccc(C)cc1 | inactive | inactive | inactive | inactive | inactive | inactive | inactive | inactive |  | inactive |
| C=CCc1ccccc1OCC(O)CNC(C)C (stereo not drawn) | inactive | inactive |  | inactive |  | inactive | inactive |  | inactive |  |
| CCn1ccnc1CC1COc2ccccc2O1 (stereo not drawn) | inactive | inactive |  | inactive | inactive | inactive | inactive |  |  |  |
| CC(N=C(NC#N)Nc1ccncc1)C(C)(C)C (stereo not drawn) | inactive | inactive |  | inactive | inactive | inactive |  | inactive | inactive | inactive |
| Cc1nc2ccccn2c(=O)c1CCN1CCC(C(=O)c2ccc(F)cc2)CC1 | inactive | inactive |  | inactive |  | inactive |  | inactive | inactive |  |
| C[N+](C)(C)CCCCCCCCCC[N+](C)(C)C | inactive | inactive |  | inactive | inactive | inactive |  | 329 nM (active) |  | inactive |
| CCc1c(C)[nH]c2c1C(=O)C(CN1CCOCC1)CC2 (stereo not drawn) | inactive | inactive |  | inactive | inactive | inactive | inactive |  |  | inactive |
| CN(C)C/C=C(/c1ccc(Br)cc1)c1cccnc1 | inactive | inactive |  | inactive |  | inactive | 13.1 µM (active) |  | inactive | inactive |
| CCCN(CCC)C(=O)C(CCC(=O)O)NC(=O)c1ccccc1 (stereo not drawn) | inactive | inactive |  | inactive | inactive | inactive | inactive |  |  |  |
| CC(=O)[C@]1(O)Cc2c(O)c3c(c(O)c2[C@@H](O[C@H]2C[C@H](N)[C@H](O)[C@H](C)O2)C1)C(=O)c1ccccc1C3=O | inactive |  | 1.06 µM (active) |  | inactive | inactive |  | 3290 nM (active) |  |  |
| N[C@@H](COP(=O)(O)O)C(=O)O | inactive | inactive |  | inactive | inactive | inactive |  |  |  |  |
| NC(N)=N/N=C/c1c(Cl)cccc1Cl | inactive | inactive |  | inactive | inactive | inactive | inactive |  | inactive |  |
| CN(C)C(=O)Oc1cccc([N+](C)(C)C)c1 | inactive | inactive |  | inactive | inactive | inactive |  |  |  | inactive |
